Only some compounds are listed: those with a hit (about 3.5% of all), similar ones and a draw of the others.
GPR151 ag: activates the human receptor GPR151; PathHunter beta-arrestin GPR151 cells, luminescence; activation, % at 11.2 µM; 650,000 compounds, 1% hits; in the data active = activation above about 4.9%
Target sequence (Q8TDV0 whole entry, looked up): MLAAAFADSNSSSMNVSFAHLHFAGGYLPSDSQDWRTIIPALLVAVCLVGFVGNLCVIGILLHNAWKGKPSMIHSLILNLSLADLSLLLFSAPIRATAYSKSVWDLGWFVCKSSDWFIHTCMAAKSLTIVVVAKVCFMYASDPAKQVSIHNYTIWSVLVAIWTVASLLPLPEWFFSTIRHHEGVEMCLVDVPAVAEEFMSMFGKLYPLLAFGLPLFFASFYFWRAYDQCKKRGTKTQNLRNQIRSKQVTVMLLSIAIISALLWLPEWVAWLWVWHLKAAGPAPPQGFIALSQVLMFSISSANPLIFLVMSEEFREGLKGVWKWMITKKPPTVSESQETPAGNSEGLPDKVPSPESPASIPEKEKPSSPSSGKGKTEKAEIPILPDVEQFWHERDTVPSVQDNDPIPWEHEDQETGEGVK
FBW7 activator: human FBW7 E3 ligase activation, primary screen | Q969H0 | AlphaScreen FBW7–phospho-cyclin E peptide binding, activator screen | normalized activity (activation), % at 26.1 µM | 650,000 compounds, 0.13% hits | AID 1259310; in the data active = normalized activity above about 1.9%;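 also: purified mutant Fbw7 with reduced substrate affinity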
TEAD-YAP block: TEAD-YAP interaction inhibition; HEK-TIYL cells, TEAD-Gal4/YAP UAS-luciferase luminescence; inhibition, % at 9.12 µM; 640,000 compounds, 1.4% hits; in the data active = inhibition above about 32%
MITF inh: inhibitors of human MITF | inhibition, % at 2.6 µM | 650,000 compounds, 0.91% hits | AID 1259374 | AlphaScreen MITF homodimerization, bead proximity signal | O75030; in the data active = inhibition above about 50%
Numbers stand for hits; 0 = inactive.

SMILES	GPR151 ag	FBW7 activator	TEAD-YAP block	MITF inh
COC(=O)C1=C(C)NC2=C(C(=O)CC(c3cccs3)C2)C1c1cccc(OC)c1 (stereo unspecified)	0	0	0	0
Cc1cc(C(=O)COC(=O)c2ccccc2[N+](=O)[O-])c(C)n1CC(F)(F)F	0	0	95	0
Cc1cc(C)cc(NS(=O)(=O)c2ccc3c4c2CC(=O)N4CC(C)S3)c1 (stereo unspecified)	0	0	34	0
Cc1ccc(NC(=O)CSc2ccc3ccccc3n2)c(C)c1	0	0	76	0
COC(=O)C1Sc2[nH]c(=O)sc2C(c2cccc([N+](=O)[O-])c2)C1C(=O)OC (stereo unspecified)	0	0	0	0
COc1ccc(-c2nc(NC3CC3)c3ncn(-c4ccsc4)c3n2)cc1	0	0	50.1	0
COc1cccc(/C=N/NC(=O)c2ccc(O)cc2)c1O	0	0	0	0
COc1ccc(N=c2scc(-c3ccccc3)n2CCO)cc1	0	0	0	0
CCc1c(C(=O)NC2CCCc3ccccc32)[nH]c(C)c1C(C)=O (stereo unspecified)	0	0	37	0
C/C=C/c1ccc(OCCCCN2CC(C)OC(C)C2)c(OC)c1 (stereo unspecified)	0	0	0	0
O=c1[nH]c(N2CCOCC2)nc2c1CCN(Cc1ccccc1)C2	0	2.7	0	0
N#Cc1c(NC(=O)CSc2ncn[nH]2)sc2c1CCCCC2	0	0	68.1	0
O=C(CNC1CCCCCC1)Nc1ccccc1N1CCCCC1	0	0	0	0
O=[N+]([O-])c1cc2c(cc1CN1CCN(CCO)CC1)OCO2	0	0	0	0
CCNC(=O)/C(C#N)=C/c1c(Oc2cccc(C)c2C)nc2c(C)cccn2c1=O	0	0	35.3	0
CC(C)CCNC(=O)C1CCN(Cc2ccccc2O)CC1	0	0	0	0
COc1cc(C(=O)NC(C)c2ccccc2)c([N+](=O)[O-])cc1OC (stereo unspecified)	0	0	0	0
O=C(CSc1ncnc2ccccc12)Nc1ccc(S(=O)(=O)N2CCOCC2)cc1	0	0	0	0
CCC(=O)Nc1nc2n(n1)C(c1ccccc1)CC(c1ccc(Cl)cc1)N2 (stereo unspecified)	0	0	0	0
COc1ccc2nc(NC(=O)c3cc4c(=O)n(C)c5ccccc5c4n3C)sc2c1	0	0	0	0
Cc1cc(C(=O)O)ccc1N/C=C/C(=O)c1cccs1	0	0	46	0
COc1cccc(/C=N\NC(=O)c2c(C)nc3cc(C)ccn23)c1O	0	0	78	0
CC12CCC(CN(CC(O)Cn3c4ccccc4c4ccccc43)C1)C2(C)C (stereo unspecified)	0	0	0	0
O=C(NCCOc1cccnc1)c1ccc(OC2CCN(CCc3ccccc3)CC2)cc1	0	0	42	0
O=C(Nc1cc(C(=O)N2CCN(c3ccc([N+](=O)[O-])cc3)CC2)ccc1N1CC2CC(C1)c1cccc(=O)n1C2)c1cccnc1 (stereo unspecified)	0	0	0	0
SMILES	GPR151 ag	FBW7 activator	TEAD-YAP block	MITF inh
COc1ccc(/C=N/NC(=O)c2cccnc2)cc1Cn1cnc([N+](=O)[O-])n1	0	0	45	0
O=C(NCc1cccnc1)c1cccc(OC2CCN(Cc3nccs3)CC2)c1	0	0	0	0
CN(CCc1ccccn1)C1CC(=O)N(c2ccccc2)C1=O (stereo unspecified)	0	0	0	0
CC(Sc1nnc(-c2ccc3c(c2)OCO3)o1)C(N)=O (stereo unspecified)	0	0	37.0	0
CSc1sc(C)cc1C1C(C(=O)Nc2ccc(F)cc2)=C(C)NC2=C1C(=O)CC(C)(C)C2 (stereo unspecified)	0	0	0	0
CC(=O)Nc1nc(SCC(=O)N2CCOCC2)[nH]c(=O)c1NC(=O)c1ccc(F)cc1	0	0	0	0
CCOC(=O)c1csc2c1CCC/C2=N/OC(C)=O	0	0	36	0
O=C(Cc1ccc(Br)cc1)Nc1ccncc1	0	0	50.5	0
CCn1c(SCC(=O)OC)nnc1-c1ccccc1Br	0	0	0	0
COc1ccc(CCNC(=O)CSc2nc3sc4c(c3c(=O)n2-c2ccccc2)CCCC4)cc1OC	0	0	0	0
CCOC(=O)c1c(NC(=O)c2ccccc2Cl)sc2c1CC(C)(C)NC2(C)C	0	0	0	0
c1cn(-c2ccc(Nc3nccc(Nc4ccc5c(c4)OCO5)n3)cc2)cn1	0	0	36.3	0
Fc1ccccc1-c1cnc2ccc(NCc3ccco3)nn12	0	0	39	0
CCCC(=O)NC(c1ccccc1Cl)c1ccc2cccnc2c1O (stereo unspecified)	0	0	95	53
NC(=O)c1cc([N+](=O)[O-])ccc1N1CCOCC1	0	0	0	0
COc1cc(OC)cc(C(=O)NCc2ccc(S(N)(=O)=O)cc2)c1	0	0	0	0
C/C(=N\NC(=O)COc1ccccc1-c1ccccc1)c1ccc(O)cc1O	0	0	58.5	0
Cc1ccc(S(=O)(=O)Nc2ccccc2C(=O)Nc2nc(-c3ccc(F)cc3)cs2)cc1	0	0	54	0
OC1CCC(Nc2nccn3c(-c4ccsc4)cnc23)CC1 (stereo unspecified)	0	2.1	0	0
CCOc1ccccc1CNc1sc2c(c1C(=O)Nc1ccc(OC)cc1)CCC2	0	0	0	0
Nc1nccc(-c2ccc3nc(C4COc5ccc(F)cc5C4)[nH]c3c2)n1 (stereo unspecified)	0	0	42.9	0
CNS(=O)(=O)c1ccccc1Nc1cc(Nc2ccc3c(c2)CCC(=O)N3)ncc1C(F)(F)F	0	0	93	0
Cc1ccc2nc(-c3ccc(O)cc3O)cn2c1	0	0	79.7	0
Cc1cccc2sc(NC(=O)c3sc4ncnc(N5CCN(c6ccccc6F)CC5)c4c3C)nc12	0	0	0	0
CCCCOC(=O)COc1ccc2c(CCC)cc(=O)oc2c1	0	0	0	0
SMILES	GPR151 ag	FBW7 activator	TEAD-YAP block	MITF inh
CCC(Sc1nc2ccc(Br)cc2c(=O)n1Cc1ccc(C(=O)NCCOC)cc1)C(=O)NCc1ccco1 (stereo unspecified)	0	0	0	0
Cc1ccccc1NC(=O)c1cccc2c1C(=O)c1ccccc1-2	0	0	53	0
O=C(NCCCn1ccnc1)c1ccc(C#Cc2ccccc2)o1	0	0	35	0
COc1cccc(/C=N\Nc2nnc3c(n2)[nH]c2c(C)cccc23)c1	0	0	0	0
O=C1c2ccccc2C(=O)N1/N=C/c1ccc(O)c(O)c1O	0	0	0	91.9
CCCN1CCC(N(C(=O)CCC(=O)O)C2CC2)CC1	0	0	0	0
O=C(NCCN=Cc1ccc([N+](=O)[O-])cc1)c1c(O)c2ccccc2oc1=O	0	0	0	0
CCCOc1ccc(/C=C/C(=O)Nc2nnc(C)s2)cc1OC	0	0	0	0
COc1ccccc1C(=O)NNC(=S)NC(=O)c1ccc(Cl)cc1Cl	0	5.1	0	0
NC(=O)Cn1c(=O)n(-c2ccc(F)cc2)c(=O)c2sccc21	0	0	0	0
CC1=C(C(=O)OC(C)C)C(c2cccs2)C2=C(CC(c3ccccc3)CC2=O)N1 (stereo unspecified)	0	0	42	0
COc1cc(C(=O)NN=C2CCCCCC2)cc(OC)c1OC	0	0	59.9	0
